# Hits are enriched below; roughly 3.4% of the tested compounds scored in any of these assays.
# MITF inh: human MITF inhibition, primary screen; AlphaScreen MITF homodimerization, bead proximity signal; O75030; 650,000 compounds, 0.91% hits; inhibition, % at 2.6 µM; in the data active = inhibition above about 50%;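 note: 0% = vehicle wells with protein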
# FBW7 act: activators of human E3 ligase FBW7; Q969H0; AlphaScreen FBW7–phospho-cyclin E peptide binding, activator screen; normalized activity (activation), % at 26.1 µM; 650,000 compounds, 0.13% hits; AID 1259310; in the data active = normalized activity above about 1.9%;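 note: purified mutant Fbw7 with reduced substrate affinity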
# GPR151 activ: activators of human GPR151 | Q8TDV0 | PathHunter beta-arrestin GPR151 cells, luminescence | activation, % at 11.2 µM | 650,000 compounds, 1% hits | AID 1508602; in the data active = activation above about 4.9%;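 note: 0% = median of compound wells and 100% = cells with positive control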
# TEAD-YAP block: TEAD-YAP interaction inhibition. HEK-TIYL cells, TEAD-Gal4/YAP UAS-luciferase luminescence. inhibition, % at 9.12 µM. 640,000 compounds, 1.4% hits. AID 1259422; in the data active = inhibition above about 32%;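 note: 0% = median of test compound wells and 100% = reference inhibitor wells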
# GPR151 confirm: human GPR151 activation, confirmation screen | shares compounds with GPR151 activ | GPR151 PathHunter beta-arrestin cells, luminescence, 90 min; % of EA-reagent control over plate median | activation, % at 11.2 µM | 6,700 tested, under 10 active;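 active = mean percent activation across replicates above the confirmation screen cutoff of 4.91%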
# GPR119 counter: GPR119 activation, counter-screen for GPR151 activators; activation, % at 11.2 µM; AID 1508611; 6,700 compounds, 0.3% hits; shares compounds with GPR151 activ; GPR119 PathHunter beta-arrestin cells, luminescence, 90 min; 0 = compound-well median, 100 = enzyme-acceptor control;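 active = mean percent activation in the counterscreen above 29.09%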;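 note: counterscreen on off-target GPR119 to flag nonselective hits from the GPR151 activator screen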
# Target sequence (Q8TDV5 whole entry, looked up): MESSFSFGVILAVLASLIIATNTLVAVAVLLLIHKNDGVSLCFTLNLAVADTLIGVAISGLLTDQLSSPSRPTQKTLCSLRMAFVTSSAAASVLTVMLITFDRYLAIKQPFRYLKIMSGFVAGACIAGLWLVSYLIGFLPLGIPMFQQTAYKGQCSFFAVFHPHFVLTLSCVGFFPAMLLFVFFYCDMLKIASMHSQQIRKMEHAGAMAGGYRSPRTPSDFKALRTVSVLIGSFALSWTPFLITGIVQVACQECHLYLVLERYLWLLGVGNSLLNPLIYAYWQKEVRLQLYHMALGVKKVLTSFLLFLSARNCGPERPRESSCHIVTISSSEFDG
# Starred values were filed as active, the others as inactive; x = no result given; ! = repeats disagree.
SMILES,MITF inh,FBW7 act,GPR151 activ,TEAD-YAP block,GPR151 confirm,GPR119 counter
CCOc1ccc(NC(=O)C2CCN(c3nc4ccc(OCC)cc4s3)CC2)cc1,-3,0,1,12,x,x
COc1cc([N+](=O)[O-])ccc1NC(=O)c1oc(=O)c2ccccc2c1-c1ccc(C)cc1,9,0,5.7*,-5,0,16
O=c1c2ccccc2nc(SCc2ccncc2)n1CC1CCCO1 (centres undefined),-2,0,6.2*,5,1,16
COCCn1c(C)cc2c(c1=O)C(c1ccc(Cl)cc1Cl)C(C(=O)OC)=C(N)O2 (centres undefined),10,0,7.1*,0,1,-6
O=C(Cn1c(NCCO)nc2ccccc21)N1CCC(Cc2ccccc2)CC1,-15,0,-1,5,x,x
COc1ccc(N(CC(=O)Nc2ccc(Br)c(C)c2)S(C)(=O)=O)cc1,7,1,2,-25,x,x
O=C(Cc1ccc(F)cc1)NCCc1nnc2n1CCN(Cc1cc3ccccc3o1)CC2,-2,0,5.1*,5,0,2
CCC1CN(CCNC(=O)CC2CCCC2)Cc2cc(OC)ccc2O1 (centres undefined),-4,0,6.9*,6,2,5
COc1ccc(OC)c(-n2cnc3cc(C(=O)NCc4ccccc4Cl)ccc32)c1,2,0,-1,0,x,x
CC(C)(C)c1ccc(C(=O)N2CCC(Cc3ccccc3)CC2)cc1,0,0,1,-5,x,x
Cc1ccc2c(c1)C(=O)CC(c1ccc3c(c1)OCCO3)O2 (centres undefined),-1,0,1,-50,x,x
CCN(CC)CCCNC(=O)Cn1c2ccccc2c2cn[nH]c(=O)c21,-10,0,1,-8,x,x
COCCN1C=C(C(=O)OC)C(c2ccc(Cl)s2)C(C(=O)OC)=C1,5,0,-1,12,x,x
COc1ccc(NC(=O)CCCN2C(=O)CCC2=O)c(OC)c1,16,0,10*,3,-1,1
CCOC(=O)c1ccc(NC(=O)/C(=C\c2ccc([N+](=O)[O-])cc2)NC(=O)c2ccco2)cc1,2,0,6.2*,2,0,5
O=[N+]([O-])c1ccc(Oc2ccc(S(=O)(=O)Nc3ccc(F)cc3)cc2)cc1,4,0,7.5*,36*,1,-5
O=C1CC(N2CCN(Cc3ccccc3)CC2)C(=O)N1c1ccccc1C(F)(F)F (centres undefined),-13,0,0,4,x,x
CCOc1cc(/C=N/NS(=O)(=O)c2ccc(C)cc2)cc(Br)c1O,16,1,-1,-3,x,x
Cc1ccc(C(=O)/C=C/Nc2ccccc2O)cc1,-31,0,-2,4,x,x
CCC1(CCC(=O)NCC2(c3ccccc3)CCOCC2)CCC(=O)N1 (centres undefined),-4,0,9.5*,-8,0,-1
CN(C)c1ncc(CN2CCN(Cc3ccc(F)cc3)C(CCO)C2)s1 (centres undefined),-2,0,4,-7,x,x
C/C(=N\NC(=O)c1ccc(N2CCCC2=O)cc1)c1ccccn1,-14,0,9.1*,-1,1,9
O=C(NC1CCN(Cc2ccccc2)CC1)c1cc(Nc2ccc(N3CCOCC3)cc2)nc2ccccc12,0,0,-2,-3,x,x
COc1cccc(C(=O)N2CCN(S(=O)(=O)c3ccc(C)cc3)CC2)c1,-5,0,-1,-4,x,x
CCCCNC(=O)CSc1nc2n[nH]c(C)c2c(=N)n1-c1ccc(OC)cc1,-2,0,1,-1,x,x
SMILES,MITF inh,FBW7 act,GPR151 activ,TEAD-YAP block,GPR151 confirm,GPR119 counter
CCOC(=O)C1=C(C)NC2=C(C(=O)CC(C)(C)C2)C1c1ccc(OC)c(OC)c1OC (centres undefined),1,0,12*!,-14,0,5
C=CCNc1nc(-c2ccc(OC)c3ccccc23)cs1,16,0,5.4*,0,0,-4
COc1ccc(/C=C(\C#N)C(=O)Nc2ccccc2[N+](=O)[O-])cc1Br,-1,0,2,-1,x,x
CCOC(=O)c1sc2ncn(Cc3ccc(C(F)(F)F)cc3)c(=O)c2c1C,9,0,6.2*,-3,1,11
CCOc1cccc(C2CC(=O)NC3=C2C(=O)CC(c2cc(OC)ccc2OC)C3)c1 (centres undefined),-11,0,-1,-7,x,x
CCOc1ccccc1CNc1sc2c(c1C(=O)Nc1ccc(OC)cc1OC)CCC2,15,0,11*,1,2,11
CCc1ccc(OCC(=O)NCc2ccccc2OC)cc1,8,0,5.1*,3,-1,-5
CCc1cccc(CC)c1NC(=O)C1CC(=O)N(c2ccccc2OC)C1 (centres undefined),-1,0,8.6*,-4,0,12
O=C(COc1ccc(Cl)cc1)Nc1ccc(Cc2ccncc2)cc1,-5,0,5.4*,-1,-1,-13
CCn1c(C(=O)O)c(CC(=O)Nc2cc(Cl)ccc2OC)c2ccccc21,-1,0,5.4*,2,-1,-11
Cc1sc2ncn(CC(=O)NCc3ccccn3)c(=O)c2c1C,-14,0,5.1*,-6,0,-11
COC(=O)c1ccc[n+](CC(=O)c2ccc(Br)cc2)c1,0,0,6.2*,-1,0,1
Cc1c(Cl)cccc1NC(=O)CN1CCC(NC(=O)C2CCCCC2)CC1,-4,0,8.4*,-9,1,14
CC(C)(C)NS(=O)(=O)c1ccc(F)cc1,-5,0,1,-2,x,x
O=C(Nc1ccccc1N(C(=O)C1CC1)S(=O)(=O)c1cccs1)C1CC1,3,0,5.0*,3,0,15
Cc1ccc(N(C(C)C(=O)NC2CCCCC2)S(C)(=O)=O)cc1C (centres undefined),-12,0,6.6*,1,1,8
COc1cc(CNC2CCN(c3nc(C)c4cc5c(cc4n3)CCC5)CC2)cc(OC)c1,-2,1,-2,4,x,x
CCN(CC)C(=O)CN1CCCC(c2[nH]ncc2-c2cc(C)no2)C1 (centres undefined),8,0,1,-1,x,x
CN1CCc2cc(C(CNC(=O)NCc3ccccc3)N3CCOCC3)ccc21 (centres undefined),5,0,1,-1,x,x
Cc1ccnc(SCc2cc(=O)c(OC(=O)c3cc(Cl)ccc3[N+](=O)[O-])co2)n1,2,0,14*,-2,-1,-7
COc1cccc(C(=O)N2CCN(Cc3ccccc3Cl)CC2)c1,40,0,-1,-14,x,x
Cc1ccc(CNC(=O)C2CCN(C(=O)c3ccc(C)cc3)CC2)cc1,3,0,-1,3,x,x
Cc1nc2ccccn2c(=O)c1CCN1CCC(C(=O)c2ccc(F)cc2)CC1,7,1,9.9*!,-3,0,-4
Nc1nonc1-n1nnc(C(=O)N/N=C/c2ccco2)c1CN1CCc2ccccc21,-5,0,11*,-7,0,2
CCc1nnc(NC(=O)CN2CCC(O)(c3ccccc3OC)CC2)s1,3,0,6.5*,1,1,7

# Screening results (PubChem BioAssay)
